Rows were chosen to be rich in hits. Some 3.4% of all compounds tested hit in one or more screens of this group.
ERa SRC1 inh: blocks coactivator binding to human estrogen receptor alpha; P03372; TR-FRET ER-alpha LBD / SRC-1 peptide, estradiol-bound; inhibition, % at 25.6 µM; 1.7% of 86,000 active; in the data active = inhibition above about 50%;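 note: 0% = receptor plus peptide control and 100% = peptide only without receptor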
ERa coact pot: enhances coactivator binding to human estrogen receptor alpha; 1.3% of 86,000 active; P03372; coactivator binding (% of control), % at 25.6 µM; TR-FRET ERalpha-LBD/SRC-Cy5 coactivator binding, 2 h; 100 = basal binding, no effect; AID 639; in the data active = activity above about 200%;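 note: binding measured in presence of low estradiol as agonist stimulus; 0% = peptide alone without receptor and 100% = receptor with peptide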
ERb SRC1 inh: ER-beta (human) coactivator binding inhibition; 1.3% of 86,000 active; AID 633; Q92731; inhibition, % at 25.6 µM; TR-FRET ER-beta LBD / SRC1-Cy5 peptide binding; receptor agonist-loaded with 1 µM estradiol;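 active = compounds whose percent inhibition of the receptor-coactivator binding signal exceeds about 50% in the single-dose screen, limit read from the data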;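 note: 0% = receptor plus peptide wells without compound and 100% = peptide-only wells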
PTPN22 act: activators of human LYP (PTPN22) phosphatase. AID 697. 0.11% of 96,000 active. recombinant LYP, DiFMUP fluorescence; 0 = plate median, 100 = signal doubled. activation, % at 2 µM;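 active = activation at 2 µM above a set limit, the mean plus 5 SD, cut at about 37% in these data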
PTPN22 inh 2: blocks human PTPN22 phosphatase activity; Q9Y2R2; recombinant LYP catalytic domain, DiFMUP fluorescence; inhibition, % at 2 µM; 0.21% of 96,000 active; AID 640;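 active = inhibition at 2 µM at or above a set limit, the screen mean plus 3 SD, cut at about 24% in these data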;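 note: 0% = DMSO with enzyme and 100% = enzyme fully blocked by orthovanadate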
FAK inh: blocks human focal adhesion kinase activity; Q05397; biochemical FAK kinase activity assay; inhibition, %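 (tested at 7 µM)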; 0.84% of 97,000 active; in the data active = inhibition above about 19%;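 note: 0% = DMSO and 100% = reference compound high control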
Numbers without * were called inactive; . = no result shown; [ ] = remark or other dose.

SMILES	ERa SRC1 inh	ERa coact pot	ERb SRC1 inh	PTPN22 act	PTPN22 inh 2	FAK inh
CCN(CC)S(=O)(=O)c1cccc(C(=O)N[C@H](C(=O)NCc2ccc(Cl)cc2)C(C)C)c1	.	.	.	-6	5	-1
O=C(COC(=O)c1cccs1)NCc1ccco1	53*[fluorescence artefact?]	77	53*	.	.	.
O=C(NN=C1C2CC3CC(C2)CC1C3)c1cc(Cl)ccc1O	.	.	.	-8	12	-2
NC(=O)c1ccsc1NC(=O)COC(=O)Cc1ccsc1	55*[fluorescence artefact?]	71	60*	-2	5	7
COc1ccccc1/C=c1\sc2nc(-c3ccccc3OC)nn2c1=O	.	.	.	10	-8	-4
CCOC(=O)N1CCc2c(sc(NC(=O)c3ccc(S(=O)(=O)N4CCCC4)cc3)c2C#N)C1	34	245*	21	.	.	.
O=C(CCCn1c(=S)[nH]c2cc3c(cc2c1=O)OCO3)N1CCc2ccccc2C1	20	125	51*	12	-8	5
Cn1c(N2C(=O)CC(Cc3ccccc3)C2=O)nc2ccccc21 (configuration not stated)	-3	103	-7	4	-6	2
CCCCSc1nc2c(cnn2-c2ccc(F)cc2)c(=O)[nH]1	28	209*[fluorescence artefact?]	32	7	-9	-3
CCOC(=O)COc1ccc(Br)cc1C1NC(=O)NC(C)=C1C(=O)NCc1ccccc1 (configuration not stated)	-5	121	-6	-5	8	0
CCOC(=O)C1=C(O)/C(=C/c2ccc(C)o2)SC1=NC(=O)c1ccccc1C	64*[fluorescence artefact?]	59	39	-9	9	9
CCN(CCCNC(=O)C1CCN(S(=O)(=O)c2cnc[nH]2)CC1)c1cccc(C)c1	1	116	-2	-3	1	-1
CCOC(=O)CSc1nnc(SCCN2C(=O)c3ccccc3C2=O)s1	-3	109	-29	0	1	1
O=C(Nc1cccc(C(F)(F)F)c1)C1CCCN(S(=O)(=O)c2cnc[nH]2)C1 (configuration not stated)	-3	111	-13	-3	1	-2
Cc1ccc2cc(C3C(C#N)=C(N)Oc4c3ccc3cccnc43)c(=O)[nH]c2c1 (configuration not stated)	26	67	35	2	2	8
COc1ccc(C)cc1NC(=O)c1cnc2scc(C)n2c1=O	20	216*[fluorescence artefact?]	9	.	.	.
O=C(Nc1cc(C(F)(F)F)ccc1N1CCCCC1)c1ccco1	-9	693*[fluorescence artefact?]	2	-2	2	4
Cc1nc2c(c(=O)n1CCC1=CCCCC1)c1nc3ccccc3nc1n2/N=C/c1ccccc1	7	134	7	-39	39*	0
COc1cccc2cc(C(=O)N3CCC(C)CC3)c(=O)oc12	-5	102	-1	-4	1	3
O=C(c1ccco1)N1CCN(C(=O)C2CCCO2)CC1 (configuration not stated)	-6	118	-5	-5	2	-1
Cc1nnc2sc(-c3ccc(NC(=O)c4ccc(-c5ccc(Br)cc5)o4)cc3)nn12	69*	122	48	3	-4	21*
COc1c2c(nc3occc13)C(CCC(C)(C)O)(OC)C(O)CC2 (configuration not stated)	-5	109	-3	6	-8	-3
CCn1c(SCC(=O)c2ccc(CNC(C)=O)o2)nnc1-c1cccs1	58*	59	43	-3	2	2
O=C(CCCn1c(=S)[nH]c2cc3c(cc2c1=O)OCO3)N1CCN(c2ccccc2)CC1	16	96	14	-8	4	6
CCOC(=O)c1ccccc1NC(=O)COc1cc(=O)n(CC)c2ccccc12	19	278*[fluorescence artefact?]	45	-16	16	2
SMILES	ERa SRC1 inh	ERa coact pot	ERb SRC1 inh	PTPN22 act	PTPN22 inh 2	FAK inh
O=C(Cn1c(=O)oc2cc(S(=O)(=O)N3CCc4ccccc43)ccc21)NC1CCCC1	8	104	-9	1	-3	2
NC1=CC(=O)c2cccc3cccc1c23	86*[fluorescence artefact?]	59	76*[fluorescence artefact?]	2	-4	16
CCCn1c(SCc2ccon2)nc2ccccc2c1=O	2	112	12	-9	10	-1
CC(=O)C(C(C)=O)c1c(Cl)c(O)c(O)c2c(C(=O)c3ccccc3)coc12	22	83	55*[fluorescence artefact?]	-2	0	6
CC(=O)OC1CC(C)(C)N(OC(=O)c2ccc(N)cc2)C(C)(C)C1	61*	54	20	0	0	4
O=C(CSc1ncnc2c1oc1ccccc12)Nc1ccc2c(c1)OCCO2	43	765*[fluorescence artefact?]	57*[fluorescence artefact?]	-1	0	-50
Cc1cc(C)c(Cc2c(C)nc3c(C(=O)NCc4ccco4)cnn3c2C)c(C)c1	15	75	3	-5	5	3
O=C(Nc1ccccc1C(=O)O)c1ccccc1	39	80	51*	-11	7	-4
O=C(Cc1cccs1)Nc1ccc(S(=O)(=O)Nc2ncccn2)cc1	88*[fluorescence artefact?]	22	84*	7	-10	9
COc1cccc(-c2csc(N3CCN(C(=O)NC45CC6CC(CC(C6)C4)C5)CC3)n2)c1	-13	151	-5	-2	1	2
CC(C)N1CCc2c(sc(NC(=O)c3ccc(S(=O)(=O)N4CCOCC4)cc3)c2C#N)C1	0	88	-5	.	.	.
Cc1cc(C)cc(NC(=O)N2CCC(c3nc4ccccc4o3)CC2)c1	3	680*[fluorescence artefact?]	-2	-6	2	1
O=C(NCCN1CCCCCC1)c1ccc(N2CCCC2=O)cc1	55*[fluorescence artefact?]	155	22	-3	6	2
CCOC(=O)Cn1c(=O)oc2cc(S(=O)(=O)N3CCC(N4CCCCC4)CC3)ccc21	-1	107	-9	7	-8	-1
COc1cc(S(=O)(=O)Nc2c(C)cc(C)cc2C)ccc1Cl	-1	91	63*[fluorescence artefact?]	9	-7	12
CC(C)(C)NC(=O)c1cccc(NC(=O)c2cccc(O)c2)c1	.	.	.	-2	7	1
CCc1nc(SCC(=O)Nc2ccc3c(c2)OCCO3)c2oc3ccccc3c2n1	64*[fluorescence artefact?]	233*[fluorescence artefact?]	57*[fluorescence artefact?]	3	-4	-74
Cc1cc(SCC(=O)NC(=O)NCc2ccco2)nc2c(C)cccc12	65*	60	50	.	.	.
CC(C)(C)OC(=O)N1CCC(C(N)=O)CC1	6	109	-7	.	.	.
Cc1ccc2oc(-c3ccc(NC(=O)c4cccnc4)cc3)nc2c1	2	248*	31	16	-18	6
O=C(COC(=O)C1CCCN1C(=O)c1cccs1)Nc1ccc2c(c1)OCO2 (configuration not stated)	52*[fluorescence artefact?]	70	38	-11	9	0
N#Cc1ccsc1NC(=O)CSc1ncn[nH]1	8	77	7	1	-2	5
Cc1nn(Cc2ccccc2Cl)c(C)c1C(=O)NCc1ccco1	3	106	79*	-1	1	2
Cc1ccc2nc(N3CCN(S(=O)(=O)c4ccc5c(c4)OCCO5)CC3)c(C#N)cc2c1	49	258*[fluorescence artefact?]	56*[fluorescence artefact?]	-12	16	-2

Bioassay records from PubChem.
